For one test, the target named is Albumin (Bos taurus) (UniProt P02769). The experiment in a line: bovine serum albumin binders on microarray, profiling panel, artefact control for SMM control protein annotation, biochemical, small-molecule microarray, Alexa647 label, 635/667 nm fluorescence (AID 1118).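 Further: score merges 667 nm emission intensity and signal-to-noise per printed compound spot.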 Particulars: BSA-A647 binding, fluorescence 635 nm, higher = more signal.
Test [1] in a line: small-molecule microarray binders of probe aXIP, primary screen, biochemical, NeuroSMM set, 635/667 nm fluorescence (AID 1119).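 Further: probe is the protein aXip251-270 applied at 1 µg/mL to compound-printed slides; binding of probe to printed compounds measured as 667 nm fluorescence plus signal to noise.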 The settings on record: higher = more signal, called active from +8 up or from −8 down.
A short description of test [2]: small-molecule binders of probe aNOTCH3, primary screen, biochemical, small-molecule microarray, 635/667 nm fluorescence (AID 1120).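 Further: probe is a biotin-tagged antibody raised against NOTCH3 rather than NOTCH3 protein; score merges spot fluorescence near 667 nm with spot signal to noise.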 The settings on record: higher = more signal.
Test [3] is described as follows: small-molecule binders of probe aNOTCH2, primary screen, biochemical, small-molecule microarray, 635/667 nm fluorescence (AID 1121).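 Further: score merges feature fluorescence read at 667 nm with its signal to noise.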 The settings on record: higher = more signal.
Test [4] has as its target Carbonic anhydrase 2 (Homo sapiens) (UniProt P00918). The experiment in a line: CAII small-molecule binders, profiling panel, biochemical, small-molecule microarray, Alexa647-labelled CAII (AID 1122). Particulars: CAII-A647 binding fluorescence, higher = more signal.
A short description of test [5]: COS7 lysate on small-molecule microarray, probe aHis, 635 nm (AID 1123).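 Further: z-score combines 667nm fluorescence intensity with signal-to-noise per printed compound spot.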 Particulars: COS7 cell lysate, fluorescence, higher = more signal.
Test [6] is described as follows: compound binding in COS7 lysate, probe aLAP1, primary screen, cell lysate, small-molecule microarray (AID 1124).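 Further: lysate comes from COS7 cells expressing LAP1 and is applied at 0.3 µg/mL; score merges spot fluorescence near 667 nm with signal-to-noise over triplicate slides.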 Particulars: probe aLAP1, fluorescence, higher = more signal.
The test system of a further test is Sam68 (KHDRBS1). The experiment in a line: Sam68 small-molecule binders, primary screen, biochemical, small-molecule microarray, 635 nm fluorescence (AID 1125).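 Further: score merges 667 nm channel intensity with signal to noise over triplicate slides.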 Particulars: small-molecule microarray binding, higher = more signal.
Test [7] relates to Chordin-like protein 2 (CHRDL2). Put plainly: CHRDL2 small-molecule binders, primary screen, biochemical, small-molecule microarray, 635 nm fluorescence (AID 1126).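 Further: printed compound slides probed with Chrdl2 protein at 4 µg/mL for 1 h at 4 C; score merges 667 nm emission intensity with signal to noise over three replicate slides.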 Particulars: small-molecule microarray binding, fluorescence 635 nm; higher = more signal.
Test [8] has as its target Concanavalin-A (Canavalia ensiformis) (UniProt P02866). The experiment in a line: ConA small-molecule binders, primary screen, artefact control for SMM control protein annotation, biochemical, small-molecule microarray, Alexa647 label, 635 nm (AID 1127).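 Further: z combines 667 nm emission intensity with signal-to-noise across three replicate slides.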 The settings on record: ConA-A647 binding fluorescence, higher = more signal.

Activity calls are given as the source filed them.

Sequence of Albumin (Bos taurus) (P02769 whole entry, looked up): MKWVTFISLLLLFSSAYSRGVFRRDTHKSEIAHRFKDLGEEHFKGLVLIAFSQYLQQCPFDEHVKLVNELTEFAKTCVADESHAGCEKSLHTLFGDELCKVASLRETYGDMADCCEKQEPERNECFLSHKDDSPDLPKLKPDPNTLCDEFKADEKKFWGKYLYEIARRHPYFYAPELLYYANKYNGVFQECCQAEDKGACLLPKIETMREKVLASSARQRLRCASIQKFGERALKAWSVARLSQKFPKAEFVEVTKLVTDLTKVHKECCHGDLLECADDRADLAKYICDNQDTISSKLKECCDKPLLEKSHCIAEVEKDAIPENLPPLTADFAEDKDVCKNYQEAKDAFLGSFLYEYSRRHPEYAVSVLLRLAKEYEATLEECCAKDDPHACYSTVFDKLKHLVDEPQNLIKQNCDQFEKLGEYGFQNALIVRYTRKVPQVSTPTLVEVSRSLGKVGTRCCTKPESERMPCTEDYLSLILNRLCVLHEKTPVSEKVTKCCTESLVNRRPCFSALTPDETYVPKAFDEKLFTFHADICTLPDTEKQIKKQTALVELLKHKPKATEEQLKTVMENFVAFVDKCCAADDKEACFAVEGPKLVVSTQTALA
Sequence of Concanavalin-A (Canavalia ensiformis) (P02866 whole entry, looked up): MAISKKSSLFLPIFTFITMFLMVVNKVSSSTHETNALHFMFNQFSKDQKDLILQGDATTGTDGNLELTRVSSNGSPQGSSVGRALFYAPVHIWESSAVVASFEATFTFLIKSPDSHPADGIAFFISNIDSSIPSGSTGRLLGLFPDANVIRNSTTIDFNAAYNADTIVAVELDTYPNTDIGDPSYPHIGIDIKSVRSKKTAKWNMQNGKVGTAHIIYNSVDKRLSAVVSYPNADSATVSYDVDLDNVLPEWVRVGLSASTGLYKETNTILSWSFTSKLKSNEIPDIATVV

With `COc1ccc(NN2C(C(O)c3ccc([N+](=O)[O-])cc3)C=CC3C(=O)N(C4CCCCC4)C(=O)C32)cc1` (stereo not given), the composite z-score with Albumin (Bos taurus) is 0.424; in test [2] it was 0.178; in test [3] it was -0.115; in test [4] it was 0.561; in test [5], 1.48; in test [6] it was -0.0699. Also, the composite z-score with Sam68 (KHDRBS1) was 1.23; in [7] it was -0.261; in [8], 0.505. Moreover, the composite Z-score in [1] was 0.601 (inactive).
For `CN(C)C(=O)[C@]1(Cc2ccccc2N=[N+]=[N-])N=C(c2ccc(OCCCO)cc2)O[C@@H]1c1ccccc1`, the composite z-score with Albumin (Bos taurus) was 0.724; in test [2] it was 0.0522; in test [3], -0.0013; in [4], 0.623; in test [5], 2.22; in test [6], 0.644. Besides, the composite z-score in the test with Sam68 (KHDRBS1) turned out to be 1.31; in test [7], 0.0709; in test [8], 1.13. In addition, the composite Z-score in [1] was -0.316 (inactive).
As for `C=CCNC(=O)[C@H]1[C@@H]2C(=O)O[C@@H](c3ccccc3)[C@@H](c3ccccc3)N2[C@@H](c2ccccc2OCCO)[C@]12C(=O)Nc1ccc(C#CC3=CCCCC3)cc12`, the composite z-score with Albumin (Bos taurus) was 0.039; in test [2] it was 0.0942; in test [3], -0.148; in test [4], 0.0836; in test [5], 1.19; in test [6], 1.37. The composite z-score in the test with Sam68 (KHDRBS1) stood at 1.29; in test [7], 0.495; in test [8] it was 1.02. The composite Z-score in [1] is 1.86 (inactive).
Regarding `COCC(=C=CC[C@H](O)c1ccccc1OCCO)C[C@H](O)c1cc(Cl)cc(Cl)c1O`, the composite z-score with Albumin (Bos taurus) was 0.384; in test [2], -0.0077; in test [3] it was -0.115; in test [4] it was 0.351; in [5], 0.834; in test [6] it was 0.478. In addition, the composite z-score in the test on Sam68 (KHDRBS1) is 1.24; in [7], -0.383; in [8], 0.689. For the same molecule, the composite Z-score in test [1] is 2.26 (inactive).
Regarding `C=CCNC(=O)[C@@H]1[C@H]2C(=O)O[C@H](c3ccccc3)[C@H](c3ccccc3)N2[C@H](c2ccc(OCCO)cc2)[C@@]12C(=O)Nc1ccc(C#CCCO)cc12`, the composite z-score with Albumin (Bos taurus) is 0.495; in test [2], 0.999; in [3] it was 0.403; in test [4], 0.659; in [5], 2.62; in test [6] it was 0.906. Besides, the composite z-score is 1.29 in the test with Sam68 (KHDRBS1), 1.15 in [7] and 1.15 in test [8]. Moreover, the composite Z-score in test [1] was 0.858 (inactive).
Regarding `C#CCN(Cc1ccccc1Br)C(/C=C/c1ccccc1)CO` (stereo not given), the composite z-score with Albumin (Bos taurus) is -0.406; in test [2] it was -0.212; in test [3], -0.18; in test [4] it was -0.22; in test [5], -0.163; in test [6], -0.146. Besides, the figures for the composite z-score (in the test with Sam68 (KHDRBS1); in [7]; in test [8]) were -0.271, 0.188 and -1.25, respectively. The composite Z-score in test [1] is -0.177 (inactive).
In the case of `COCCOC(=O)N1C(=O)[C@@]2(c3cc(C#Cc4ccc(OC)cc4)ccc31)[C@H](c1ccccc1OCCO)N1[C@H](c3ccccc3)[C@H](c3ccccc3)OC(=O)[C@H]1[C@@H]2C(=O)N1CCN(c2ncccn2)CC1`, the composite z-score with Albumin (Bos taurus) was 0.322; in test [2], -0.0288; in [3] it was -0.131; in test [4], 0.336; in test [5] it was 0.572; in test [6], 0.141. Also, the composite z-score with Sam68 (KHDRBS1) came to 0.866; in [7] it was 0.0135; in [8], 0.923. The composite Z-score in test [1] was 0.179 (inactive).
For `C[C@]1(C(=O)NC2CC2)c2ccccc2C(=O)N(Cc2cc(C(F)(F)F)cc(C(F)(F)F)c2)[C@H]1c1ccc(CO)cc1`, the composite z-score with Albumin (Bos taurus) is -0.0744; in [2], 0.208; in test [3] it was -0.0712; in [4], 0.412; in test [5], 1.28; in test [6], 0.283. The composite z-score in the test with Sam68 (KHDRBS1) stood at 1.32; in test [7], 0.39; in test [8], 0.835. In [1], the composite Z-score was 0.676 (inactive).
For `COC(=O)[C@@]1(Cc2ccc(OC)cc2)[C@H]2c3cc(C(=O)N4CCCC4)n(Cc4ccsc4Br)c3C[C@H]2CN1C(=O)c1ccccc1`, the composite z-score in the test with Albumin (Bos taurus) is 0.885; in [2], 0.527; in test [3], -0.0677; in test [4], 0.877; in test [5] it was 2.83; in test [6], 0.0786. Besides, the composite z-score in the test with Sam68 (KHDRBS1) is 0.374; in test [7] it was -0.91; in test [8], 0.496. Also, the composite Z-score in [1] is 0.387 (inactive).
As to `CC(C)(C)OC(=O)CC[C@]12N=C(c3ccc(OCCCO)cc3)O[C@H]1c1ccccc1N(CCS(=O)(=O)c1ccccc1)C2=O`, the composite z-score is 0.0963 in the test with Albumin (Bos taurus); 0.21 in test [2]; -0.0241 in test [3]; 0.422 in test [4]; 2.48 in test [5]; 0.53 in [6]. Also, the composite z-score is 1.3 with Sam68 (KHDRBS1), 0.765 in [7] and 1.14 in test [8]. Moreover, the composite Z-score in test [1] was 1.02 (inactive).
Regarding `COc1ccc([Si](C)(C)[C@@H]2[C@@H](CCO)O[C@]3(C(=O)N(Cc4ccc(N5C(=O)COc6ccccc65)cc4)c4ccccc43)[C@H]2C)cc1`, the composite z-score with Albumin (Bos taurus) was 0.671; in [2], 0.305; in [3], -0.0924; in test [4], 0.59; in test [5], 1.55; in test [6], 0.844. Further, the composite z-score in the test with Sam68 (KHDRBS1) turned out to be 1.33; in [7], 0.106; in test [8] it was 1.07. Further, in test [1], the composite Z-score is -0.539 (inactive).
As for `C[C@@H]1ON(c2cccc(C(=O)OC(C)(C)C)c2)[C@H](c2ccc(Br)cc2)[C@H]1C(=O)N1C(=O)OC[C@H]1Cc1ccccc1`, the composite z-score in the test with Albumin (Bos taurus) was 0.0512; in test [2], 0.0325; in test [3], -0.0454; in test [4], 0.133; in [5], 1.2; in test [6], 0.261. The composite z-score in the test on Sam68 (KHDRBS1) is 1.21; in test [7], 0.52; in test [8], 1.09. Moreover, in test [1], the composite Z-score is 0.0724 (inactive).
As for `O=C1[C@H]2C=C(Br)[C@H](C[C@@H]2c2ccccc2)[C@@]12CO2`, the composite z-score was -0.6 in the test with Albumin (Bos taurus); 0.11 in [2]; -0.0817 in test [3]; 0.183 in test [4]; -0.0697 in [5]; -0.187 in test [6]. Further, the composite z-score is 0.383 in the test on Sam68 (KHDRBS1), 0.945 in [7] and -0.0479 in test [8]. In addition, the composite Z-score in test [1] was 1.22 (inactive).
Regarding `COCCOC(=O)N1C(=O)[C@@]2(c3cc(C#CCCO)ccc31)[C@H](c1ccc(OCCO)cc1)N1[C@H](c3ccccc3)[C@H](c3ccccc3)OC(=O)[C@H]1[C@@H]2C(=O)N1CCN(c2ncccn2)CC1`, the composite z-score in the test with Albumin (Bos taurus) is 0.679; in test [2] it was 0.162; in test [3] it was -0.161; in test [4] it was 0.31; in [5], 2.03; in [6], 0.602. For the same molecule, the composite z-score in the test with Sam68 (KHDRBS1) turned out to be 1.29; in test [7], 0.718; in test [8], 1.15. Besides, the composite Z-score in test [1] was -0.114 (inactive).
With `[N-]=[N+]=Nc1ccccc1C[C@]1(C(N)=O)N=C(c2ccc(OCCCO)cc2)O[C@H]1c1ccccc1`, the composite z-score was 0.989 with Albumin (Bos taurus); 0.0556 in test [2]; -0.106 in test [3]; 0.662 in test [4]; 2.59 in test [5]; 0.386 in [6]. In addition, the results for the composite z-score (with Sam68 (KHDRBS1); in [7]; in [8]) were 0.974, -1.18 and 0.6, respectively. Further, the composite Z-score in test [1] was 0.364 (inactive).
